Measurements: PubChem BioAssay (EPA / NIEHS)
Inconclusive results are not listed. Active and inactive are the calls of the source. How the source made its calls, unless noted: active means hit-call score of the fitted dose curve at least 0.9, where 1 is the maximum; inactive means score below 0.9.

Columns and labels:
[1] = ATG_PBREM_CIS: Attagene CIS-FACTORIAL HepG2 Assay for human Phenobarbital-responsive Enhancer Module (PBREM) (AID 2282955); details: HepG2 PBREM cis-reporter, Attagene multiplexed transcription; actives raise or lower the signal
Procedure, shortened: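 Measures endogenous factor action on a phenobarbital-responsive enhancer module. HepG2 transiently carrying cis reporters, 24 h treatment, mRNA read-out by RT-PCR plus capillary electrophoresis.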

[2] = target: Paired box protein Pax-6 (Homo sapiens) (UniProt P26367); experiment: ATG_Pax6_CIS: Attagene CIS-FACTORIAL HepG2 Assay for human Paired Box 6 (PAX6) (AID 2282956); details: HepG2 CIS-FACTORIAL PAX6 reporter transcription, RNA readout; actives raise or lower the signal
Paired box protein Pax-6 (Homo sapiens), sequence (P26367 whole entry, looked up): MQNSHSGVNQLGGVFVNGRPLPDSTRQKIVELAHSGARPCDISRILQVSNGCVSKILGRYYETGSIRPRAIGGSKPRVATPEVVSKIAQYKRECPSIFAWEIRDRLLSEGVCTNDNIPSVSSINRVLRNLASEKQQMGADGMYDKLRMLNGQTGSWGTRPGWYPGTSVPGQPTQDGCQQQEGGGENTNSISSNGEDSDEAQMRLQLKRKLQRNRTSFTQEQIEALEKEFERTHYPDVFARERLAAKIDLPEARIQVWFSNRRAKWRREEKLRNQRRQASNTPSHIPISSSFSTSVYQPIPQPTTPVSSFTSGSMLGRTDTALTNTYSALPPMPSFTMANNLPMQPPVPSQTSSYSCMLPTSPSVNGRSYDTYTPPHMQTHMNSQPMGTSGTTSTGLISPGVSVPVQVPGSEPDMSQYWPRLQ
Procedure, shortened: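 Fluorescent RT-PCR products separated by capillary electrophoresis report PAX6-linked promoter mRNA in HepG2 cells 24 h post-dose. Curves fitted bidirectionally, DMSO as negative control.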

[3] = ATG_PPRE_CIS: Attagene CIS-FACTORIAL HepG2 Assay for human Peroxisome Proliferator-activated Response Element (PPRE) (AID 2282958); details: HepG2 PPRE cis-element reporter, Attagene transcription factor profiling; actives raise or lower the signal
Procedure, shortened: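 PPRE activity in HepG2: transient cis-reporter transfection, 24 h compound incubation, reporter mRNA by RT-PCR and CE fluorescence; gain/loss fitted against DMSO.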

[4] = ATG_RORE_CIS: Attagene CIS-FACTORIAL HepG2 Assay for human RAR-related Orphan Receptor Element (RORE) (AID 2282959); details: HepG2 Attagene cis-factorial RORE reporter, mRNA; actives raise or lower the signal
Procedure, shortened: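 A 24-hour exposure of transfected HepG2 hepatoma cells precedes RNA isolation and reporter RT-PCR. Labeled products are digested with HpaI and resolved by capillary electrophoresis, with gain or loss of signal scored relative to DMSO.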

[5] = ATG_Sox_CIS: Attagene CIS-FACTORIAL HepG2 Assay for human SRY-box transcription factor (SOX) (AID 2282960); details: HepG2 Attagene cis-factorial SOX reporter, mRNA; actives raise or lower the signal
Procedure, shortened: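 HepG2, cis reporter units, 24 h exposure. Reporter mRNA: RT-PCR → FAM labelling → HpaI → CE fluorescence. Bidirectional fit vs DMSO.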

[6] = target: Transcription factor Sp1 (Homo sapiens) (UniProt P08047); experiment: ATG_Sp1_CIS: Attagene CIS-FACTORIAL HepG2 Assay for human Specificity Protein 1 (Sp1) (AID 2282961); details: HepG2 Sp1 cis-reporter transcription, actives raise or lower the signal
Transcription factor Sp1 (Homo sapiens), sequence (P08047 whole entry, looked up, the tested form may be a part): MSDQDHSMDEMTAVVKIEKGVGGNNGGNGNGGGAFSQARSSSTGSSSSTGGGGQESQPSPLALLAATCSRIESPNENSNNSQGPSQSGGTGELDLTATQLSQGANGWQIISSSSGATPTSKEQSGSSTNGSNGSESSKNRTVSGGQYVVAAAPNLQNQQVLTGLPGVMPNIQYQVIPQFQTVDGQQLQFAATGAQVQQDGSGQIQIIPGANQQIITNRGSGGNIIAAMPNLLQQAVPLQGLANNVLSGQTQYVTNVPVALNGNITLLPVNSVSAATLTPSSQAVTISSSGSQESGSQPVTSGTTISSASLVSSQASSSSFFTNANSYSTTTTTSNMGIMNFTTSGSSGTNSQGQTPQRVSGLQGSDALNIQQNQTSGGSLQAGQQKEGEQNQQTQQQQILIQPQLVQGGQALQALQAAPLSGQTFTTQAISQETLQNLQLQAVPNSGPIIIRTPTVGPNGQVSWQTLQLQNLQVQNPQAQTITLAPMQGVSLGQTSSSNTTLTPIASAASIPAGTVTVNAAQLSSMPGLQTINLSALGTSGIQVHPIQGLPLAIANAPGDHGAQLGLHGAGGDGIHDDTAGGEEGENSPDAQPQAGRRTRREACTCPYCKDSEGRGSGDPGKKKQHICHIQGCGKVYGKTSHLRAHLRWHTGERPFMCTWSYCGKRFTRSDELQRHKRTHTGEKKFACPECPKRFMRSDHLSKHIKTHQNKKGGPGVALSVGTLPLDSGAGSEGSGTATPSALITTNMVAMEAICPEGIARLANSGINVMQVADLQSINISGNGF
Procedure, shortened: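 Liver-derived HepG2 cells, cis-element reporter library, 24 h treatment; RNA isolated, cDNA amplified with reporter-specific primers, FAM-labeled fragments sized on capillary analyzer. DMSO baseline, bidirectional curve fit.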

[7] = ATG_SREBP_CIS: Attagene CIS-FACTORIAL HepG2 Assay for human Sterol Regulatory Element Binding (SREBP) (AID 2282962); details: HepG2 Attagene cis-factorial SREBP reporter, mRNA; actives raise or lower the signal
Procedure, shortened: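 Endogenous factor activity is measured in HepG2 through multiplexed reporter units under cis-element control. Following a 24 h incubation, reporter transcripts are reverse-transcribed, PCR-amplified and sized by capillary electrophoresis; activity is fitted in both directions relative to DMSO.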

[8] = target: Signal transducer and activator of transcription 3 (Homo sapiens) (UniProt P40763); experiment: ATG_STAT3_CIS: Attagene CIS-FACTORIAL HepG2 Assay for human Signal Transducer and Activator of Transcription 3 (STAT3) (AID 2282963); details: HepG2, Attagene cis-factorial STAT3 reporter transcription; actives raise or lower the signal
Signal transducer and activator of transcription 3 (Homo sapiens), sequence (P40763 whole entry, looked up): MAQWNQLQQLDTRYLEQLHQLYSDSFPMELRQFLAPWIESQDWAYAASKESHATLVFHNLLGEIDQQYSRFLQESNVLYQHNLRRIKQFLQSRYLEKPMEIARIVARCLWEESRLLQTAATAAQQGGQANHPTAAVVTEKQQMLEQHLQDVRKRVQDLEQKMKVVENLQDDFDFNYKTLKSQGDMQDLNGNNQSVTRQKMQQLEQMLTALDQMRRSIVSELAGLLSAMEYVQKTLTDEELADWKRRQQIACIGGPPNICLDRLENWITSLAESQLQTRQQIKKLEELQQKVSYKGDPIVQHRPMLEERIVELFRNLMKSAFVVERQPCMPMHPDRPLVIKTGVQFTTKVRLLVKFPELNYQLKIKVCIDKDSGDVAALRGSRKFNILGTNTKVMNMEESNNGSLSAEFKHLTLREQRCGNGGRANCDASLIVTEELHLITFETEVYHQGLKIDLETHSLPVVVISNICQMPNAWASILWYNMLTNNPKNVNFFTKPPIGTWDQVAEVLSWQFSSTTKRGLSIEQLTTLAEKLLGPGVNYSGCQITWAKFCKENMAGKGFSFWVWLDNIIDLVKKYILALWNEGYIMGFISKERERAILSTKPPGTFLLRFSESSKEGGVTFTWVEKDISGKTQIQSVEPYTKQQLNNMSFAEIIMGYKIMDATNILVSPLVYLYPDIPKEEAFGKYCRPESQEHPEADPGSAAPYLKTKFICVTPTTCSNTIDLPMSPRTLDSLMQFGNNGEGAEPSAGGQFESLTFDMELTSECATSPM
Procedure, shortened: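 HepG2, MRTU-transfected, 24 h dosing. RNA → RT → PCR → FAM label → HpaI → CE. Bidirectional fit vs DMSO.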

[9] = ATG_TA_CIS: Attagene CIS-FACTORIAL HepG2 Assay for human TA Basal Promoter (AID 2282964); details: HepG2 Attagene CIS-factorial TA basal promoter reporter; actives raise or lower the signal
Procedure, shortened: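 Transient MRTU transfection of HepG2 preceded 24 h compound exposure. Reporter mRNA levels were then read by RT-PCR with capillary electrophoresis, and this background-control endpoint was fitted bidirectionally to DMSO.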

[10] = ATG_TCF_b_cat_CIS: Attagene CIS-FACTORIAL HepG2 Assay for human T-Cell-Factor with beta-catenin (TCF/b-cat) (AID 2282965); details: HepG2 TCF/beta-catenin cis-reporter transcription, actives raise or lower the signal
Procedure, shortened: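 HepG2 cells transiently transfected with multiple cis-promoter-regulated reporter transcription units, so endogenous transcription factor activity is measured. Reporter mRNA read 24 hours after dosing by RT-PCR, fluorescent labelling and capillary electrophoresis; bidirectional fitting against DMSO.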

[11] = ATG_TAL_CIS: Attagene CIS-FACTORIAL HepG2 Assay for human TAL Basal Promoter (AID 2282966); details: HepG2 Attagene cis-factorial TAL promoter reporter; actives raise or lower the signal;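 further: background control endpoint measuring basal TAL promoter reporter mRNA not a specific factor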
Procedure, shortened: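 Human hepatoma HepG2 cells, transfected with promoter-regulated reporter units, were treated 24 h. Reporter transcript levels, measured through RT-PCR and capillary electrophoresis, were fitted for gain or loss relative to DMSO.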

[12] = ATG_TGFb_CIS: Attagene CIS-FACTORIAL HepG2 Assay for human Transforming Growth Factor (TGF) (AID 2282967); details: HepG2 Attagene CIS TGFb reporter, mRNA transcription; actives raise or lower the signal
Procedure, shortened: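 After a 24-hour incubation with compound, transfected HepG2 cells were lysed for RNA; reporter cDNA was amplified, fluorescently end-labeled and separated by CE. DMSO served as baseline for bidirectional fits.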

[13] = ATG_VDRE_CIS: Attagene CIS-FACTORIAL HepG2 Assay for human Vitamin D Receptor Element (VDRE) (AID 2282968); details: HepG2 VDRE cis-reporter transcription, actives raise or lower the signal
Procedure, shortened: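 Steps: transfect HepG2 with multiple reporter transcription units; dose chemicals 24 h; isolate RNA; RT-PCR; label with 6-FAM primer extension; HpaI digest; capillary electrophoresis. Curves fitted both directions against DMSO.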

[14] = target: Nuclear receptor subfamily 1 group I member 3 (Homo sapiens) (UniProt Q14994); experiment: ATG_CAR_TRANS: Attagene TRANS-FACTORIAL HepG2 Assay for human Constitutive Androstane Receptor (CAR) (AID 2282969; active means hit-call score of the fitted dose curve at least 0.9, where 1 is the maximum;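 further: activators raise reporter mRNA above DMSO so AC50 marks induction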); details: HepG2 Attagene TRANS-FACTORIAL CAR reporter
Nuclear receptor subfamily 1 group I member 3 (Homo sapiens), sequence (Q14994 whole entry, looked up, the tested form may be a part): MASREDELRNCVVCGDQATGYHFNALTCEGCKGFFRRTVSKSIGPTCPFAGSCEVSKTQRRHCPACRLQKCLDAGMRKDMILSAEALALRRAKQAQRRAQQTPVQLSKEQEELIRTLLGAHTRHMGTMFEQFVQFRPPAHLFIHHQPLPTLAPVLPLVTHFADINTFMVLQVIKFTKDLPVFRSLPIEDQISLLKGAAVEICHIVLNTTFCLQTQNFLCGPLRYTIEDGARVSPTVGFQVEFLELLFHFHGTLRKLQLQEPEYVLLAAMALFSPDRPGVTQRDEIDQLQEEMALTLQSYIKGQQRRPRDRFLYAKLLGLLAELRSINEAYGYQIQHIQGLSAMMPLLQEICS
Procedure, shortened: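 Steps: transient transfection of HepG2 with multiple GAL4-UAS reporter units; 24 h compound incubation; RNA isolation, RT-PCR, 6-FAM primer extension, HpaI digest; capillary electrophoresis. Gain-of-signal relative to DMSO negative control.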

[15] = target: Estrogen receptor (Homo sapiens) (UniProt P03372); experiment: ATG_ERa_TRANS: Attagene TRANS-FACTORIAL HepG2 Assay for human Estrogen Receptor alpha (ERa) (AID 2282970; active means hit-call score of the fitted dose curve at least 0.9, where 1 is the maximum); details: HepG2 Attagene TRANS ERa GAL4 reporter, mRNA
Estrogen receptor (Homo sapiens), sequence (P03372 whole entry, looked up, the tested form may be a part): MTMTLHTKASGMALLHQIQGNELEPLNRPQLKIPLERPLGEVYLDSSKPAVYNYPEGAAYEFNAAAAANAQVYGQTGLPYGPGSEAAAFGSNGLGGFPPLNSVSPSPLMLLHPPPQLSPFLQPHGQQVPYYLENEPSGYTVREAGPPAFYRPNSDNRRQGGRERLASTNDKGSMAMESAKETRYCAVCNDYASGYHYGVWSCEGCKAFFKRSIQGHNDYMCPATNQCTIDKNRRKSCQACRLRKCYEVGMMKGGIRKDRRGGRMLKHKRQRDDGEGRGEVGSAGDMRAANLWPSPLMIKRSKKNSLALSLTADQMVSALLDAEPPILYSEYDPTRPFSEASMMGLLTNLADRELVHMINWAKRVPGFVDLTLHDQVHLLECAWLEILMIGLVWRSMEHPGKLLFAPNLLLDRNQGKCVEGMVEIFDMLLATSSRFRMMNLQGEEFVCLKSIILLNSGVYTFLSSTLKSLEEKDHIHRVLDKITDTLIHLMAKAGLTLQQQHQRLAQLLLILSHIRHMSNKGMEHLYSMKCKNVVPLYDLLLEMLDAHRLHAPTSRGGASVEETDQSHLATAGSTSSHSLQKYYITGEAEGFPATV
Procedure, shortened: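 Signal derives from fluorescence of labelled reporter PCR fragments separated by capillary electrophoresis. HepG2 cells transiently carrying multiple GAL4-UAS reporter units were treated 24 hours, and induction above DMSO baseline was fitted as activity.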

[16] = target: X-box-binding protein 1 (Homo sapiens) (UniProt P17861); experiment: ATG_Xbp1_CIS: Attagene CIS-FACTORIAL HepG2 Assay for human X-box Binding Protein 1 (XBP1) (AID 2282972); details: HepG2 XBP1 cis-element reporter, Attagene multiplex; actives raise or lower the signal
X-box-binding protein 1 (Homo sapiens), sequence (P17861 whole entry, looked up): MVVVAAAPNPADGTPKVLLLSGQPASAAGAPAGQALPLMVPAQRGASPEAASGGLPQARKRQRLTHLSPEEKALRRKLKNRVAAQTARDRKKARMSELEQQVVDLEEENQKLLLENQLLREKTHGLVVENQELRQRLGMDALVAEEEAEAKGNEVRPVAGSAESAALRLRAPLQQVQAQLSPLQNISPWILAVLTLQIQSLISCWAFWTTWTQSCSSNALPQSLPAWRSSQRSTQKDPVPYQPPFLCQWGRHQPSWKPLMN
Procedure, shortened: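 Multiplexed cis-reporter readout in transfected HepG2 liver cells. Exposure lasted 24 hours. Activity in either direction was fitted against DMSO as negative control and baseline.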

[17] = ATG_GAL4_TRANS: Attagene TRANS-FACTORIAL HepG2 Assay for GAL4 (Internal Marker) (AID 2282976; active means hit-call score of the fitted dose curve at least 0.9, where 1 is the maximum); details: HepG2 Attagene TRANS GAL4 internal marker reporter
Procedure, shortened: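 Liver HepG2 line bearing multiplexed GAL4-UAS reporter constructs; 24 h chemical treatment. Transcripts were quantified as fluorescent fragments on capillary electrophoresis after RT-PCR and HpaI cut, with activity fitted upward from DMSO.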

[18] = target: Steroid hormone receptor ERR1 (Homo sapiens) (UniProt P11474); experiment: ATG_ERRa_TRANS: Attagene TRANS-FACTORIAL HepG2 Assay for human Estrogen-Related Receptor alpha (ERRa) (AID 2282971; active means hit-call score of the fitted dose curve at least 0.9, where 1 is the maximum); details: HepG2 Attagene TRANS reporter, ERRa transactivation
Steroid hormone receptor ERR1 (Homo sapiens), sequence (P11474 whole entry, looked up, the tested form may be a part): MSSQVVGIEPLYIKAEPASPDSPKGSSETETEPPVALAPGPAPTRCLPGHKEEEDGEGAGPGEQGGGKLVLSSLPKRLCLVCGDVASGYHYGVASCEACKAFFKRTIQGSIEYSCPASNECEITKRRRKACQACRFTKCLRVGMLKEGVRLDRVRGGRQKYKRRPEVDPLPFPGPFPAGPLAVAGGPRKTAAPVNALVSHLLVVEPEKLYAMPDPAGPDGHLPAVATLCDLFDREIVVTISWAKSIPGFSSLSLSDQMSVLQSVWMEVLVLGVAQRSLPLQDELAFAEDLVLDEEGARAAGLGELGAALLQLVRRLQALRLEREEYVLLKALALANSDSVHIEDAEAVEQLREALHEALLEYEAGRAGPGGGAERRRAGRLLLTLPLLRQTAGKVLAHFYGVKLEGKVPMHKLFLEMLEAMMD
Procedure, shortened: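 Signal gain relative to DMSO for an ERRa-Gal4 chimeric receptor, read as reporter mRNA by RT-PCR/capillary electrophoresis. Human HepG2 liver cells, transient multiplex reporter transfection, 24 h chemical exposure.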

[19] = ATG_PXRE_CIS: Attagene CIS-FACTORIAL HepG2 Assay for human Pregnane X Receptor Element (PXRE) (AID 2282957); details: HepG2 Attagene CIS-FACTORIAL PXRE reporter, mRNA; actives raise or lower the signal
Procedure, shortened: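 Bidirectional activity, baselined to DMSO, derived from reporter mRNA fluorescence (RT-PCR plus capillary electrophoresis) in HepG2 cells bearing cis-promoter reporter units, 24 h exposure.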

Measured: AC50

FC(F)(F)C(F)(F)C(F)(F)C(F)(F)CCI
active: [15] 13.6 µM
not listed: [18] | [19]
inactive: all other assays above

O=C(C=Cc1ccccc1)OCC=Cc1ccccc1
active: [15] 18 µM
not listed: [18] | [19]
inactive: all other assays above

FC(F)(F)C(F)(F)C(F)(F)C(F)(F)C(F)(F)C(F)(F)C(F)(F)Br
not listed: [19]
inactive: all other assays above

FC(F)(F)C(F)(F)C(F)(F)C(F)(F)C(F)(F)C(F)(F)C(F)(F)I
active: [15] 3.7 µM
not listed: [2] | [17]
inactive: all other assays above

FC(F)(F)C(F)(F)CNCC(F)(F)C(F)(F)F
not listed: [18] | [19]
inactive: all other assays above

FC(F)(I)C(F)(F)C(F)(F)C(F)(F)I
active: [15] 0.299 µM
not listed: [18] | [19]
inactive: all other assays above

CCc1c(Br)c(Br)c(Br)c(Br)c1Br
active: [1] 23.7 µM
not listed: [17] | [19]
inactive: all other assays above
